Experimental data as given in PubChem BioAssay (NCATS).
Values joined by “and” are separate entries in the source; they are usually repeats but may differ in a detail not shown here. Equal entries are not always repeated. Records with an inconclusive call do not appear. Active and inactive are the calls of the source. Calls follow the shape of the dose curve; as a rule, active = well fitted curve in the direction sought with a large enough effect; inconclusive = small, poorly fitted or top-dose-only effect, or another doubt; inactive = no such curve, though single readings can be large; an effect the other way counts as inactive or inconclusive.

Legend:
[1] = Cell Viability - N2a (AID 540); conditions: N2a mouse neuroblastoma cell viability; activity change, negative = cytotoxicity: at 92.2 µM (top of the series);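 also: plate controls were DMSO alone for no effect and tamoxifen control for full effect; nearly all actives have a fitted effect of over 45% in size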
Summary of the method: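 CellTiter-Glo ATP luminescence, read 20 min after reagent at room temperature, reported viability following 40 h compound treatment at 37 °C. N2a mouse neuroblastoma cells seeded 1500/well; Hill equation gave AC50.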

[2] = Cell Viability - Renal Proximal Tubule (AID 545);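 also: cells exposed to compound for 40 hours; nearly all actives have a fitted effect of over 40% in size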
Summary of the method: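 Luminescent ATP signal (CellTiter-Glo) served as the viability read-out after 40 hr compound exposure of freshly isolated rat proximal tubule cells at 37 °C. Concentration-dependent ATP loss was fitted with the Hill equation to give AC50.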

[3] = Cellular Toxicity (caspase-3) NIH 3T3 (AID 666);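 also: caspase signal read after 16 h compound exposure; 0% = DMSO basal and 100% = 100 µM tamoxifen stimulation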
Summary of the method: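 Caspase-Glo 3/7 luminescence reported caspase activation in 1000 NIH 3T3 cells/well after 16 h compound exposure at 37 C. DMSO set basal and 100 uM tamoxifen set 100% stimulation; concentration-response modeled with the Hill equation for AC50.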

[4] = Cellular Toxicity (caspase-3) Renal Proximal Tubule (AID 667);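 also: cells exposed to compound for 16 hours at 37 °C before detection; 0% = DMSO basal and 100% = 10 µM staurosporine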
Summary of the method: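 AC50 derived by standard Hill fit of concentration-response data, normalized between DMSO basal and 10 uM staurosporine as 100% stimulation. Cells: primary rat kidney proximal tubule, 16 h treatment at 37 °C.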

[5] = MultiTox-Fluor Cytotoxicity Assay - LYMP1-001 - Dead Cells (AID 946)
Summary of the method: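 Cytotoxicity as increased dead-cell protease fluorescence (bis-AAF-R110, 485/520 nm), read 60 min after MultiTox-Fluor reagent. Human lymphoblastoid line exposed 16 h; Hill-fitted AC50, with DMSO as 0% and 15 uM tetraoctylammonium bromide as 100%.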

[6] = Cell Viability - LYMP1-003 - Assay at 24 hr (AID 963);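 also: plate controls were DMSO only for no effect and tetraoctylammonium bromide positive control for full effect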
Summary of the method: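 Concentration-response qHTS: ATP loss measured by CellTiter-Glo luminescence after 24 h compound exposure at 37 C. Cells were LYMP1-003 human lymphoblastoid, 2500 per well. AC50 derived via standard Hill equation modeling.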

[7] = Cell Viability - LYMP2-019 (AID 973);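 also: 0% = DMSO alone and full effect = 92 µM tetraoctylammonium bromide; nearly all actives have a fitted effect of over 55% in size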
Summary of the method: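 AC50 values come from Hill-equation fits of luminescent intracellular ATP (CellTiter-Glo, 30 min, room temperature) following 24 h compound exposure at 37 C. Cells: LYMP2-019 lymphoblastoid line, 2500 per well, in complete culture medium.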

[8] = Cell Viability - LYMP2-002 (AID 977);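 also: plate controls were DMSO only for no effect and 92 µM tetraoctylammonium bromide for full effect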
Summary of the method: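 Human lymphoblastoid cells, 2500/well, complete medium; 5 h 37 C settle; compound 24 h 37 C; CellTiter-Glo, 30 min RT; luminescence. Decrease in ATP = cytotoxicity; AC50 via Hill equation.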

[9] = Cell Viability - LYMP2-006 (AID 978); also: % is scaled to controls: 0 for no effect and ±100 for the full control effect; nearly all actives have a fitted effect of over 60% in size
Summary of the method: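 Cells are seeded at 2500 per well and rested 5 hr at 37 C. Compounds are added across a concentration series for 24 hr at 37 C, after which ATP is quantified by luciferase luminescence.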

[10] = Cell Viability - LYMP2-010 (AID 981); also: % is scaled to controls: 0 for no effect and ±100 for the full control effect; nearly all actives have a fitted effect of over 55% in size
Summary of the method: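 CellTiter-Glo ATP luminescence measured cytotoxicity after 24 h compound exposure at 37 C. LYMP2-010 cells were seeded at 2500/well, with tetraoctylammonium bromide as control; concentration-response curves gave AC50 values by the Hill equation.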

[11] = Cell Viability - LYMP2-014 (AID 983);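 also: plate controls were DMSO only for no effect and 92 µM tetraoctylammonium bromide for full effect; nearly all actives have a fitted effect of over 50% in size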
Summary of the method: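 Intracellular ATP loss, read by luciferase luminescence, measures acute cytotoxicity after 24 h compound exposure of lymphoblastoid LYMP2-014 cells (2500/well, 37 C). Concentration-response data fitted to the Hill equation for AC50.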

[12] = Cell Viability - LYMP2-022 (AID 987);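 also: 0% = DMSO alone and full effect = tetraoctylammonium bromide at 92 µM; nearly all actives have a fitted effect of over 55% in size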
Summary of the method: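 Cytotoxicity read as decreased cellular ATP (CellTiter-Glo luminescence, 30 min room temperature) after 24 hours compound exposure of 2500 lymphoblastoid LYMP2-022 cells/well at 37 C. Concentration-response data fitted with standard Hill equation for AC50.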

[13] = qHTS assay for environmental chemicals that activate the Aryl hydrocarbon Receptor (AhR) signaling pathway (AID 651777); conditions: 1A2-DRE human hepatoma cells, luciferase, 24 h; activation: active compounds read high; also: % of control where 0% means no effect; nearly all actives have a fitted effect of over 15% in size
Summary of the method: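 Quantitative HTS in stably transfected human liver-derived cells whose luciferase gene sits downstream of the CYP1A2 promoter and dioxin response element. After 24 hr exposure at 37 C, One-Glo luminescence was measured.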

[14] = target: Peroxisome proliferator-activated receptor alpha (Homo sapiens) (UniProt Q07869); test: qHTS assay for small molecule agonists of the peroxisome proliferator-activated receptor alpha (PPARalpha) signaling pathway (AID 651778); conditions: PathHunter PPARalpha complementation, chemiluminescence, 6 h; active compounds read high; also: % of control where 0% means no effect
Summary of the method: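 Enzyme-fragment complementation assay in which ligand-bound PPARalpha translocates and forms an active enzyme that generates chemiluminescence. Cells were plated overnight, exposed to compound for 6 hr at 37 C, and then given detection reagent for 60 min at room temperature.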

[15] = qHTS assay for cell viability of the p53RE-bla HCT-116 cell line (AID 743292); also: % is scaled to controls: 0 for no effect and ±100 for the full control effect; nearly all actives have a fitted effect of over 55% in size
Summary of the method: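 Viability of compound-treated p53RE-bla HCT-116 cells is taken from ATP-dependent luciferase luminescence. Treatment lasts 16 h at 37 C after a 5 h settling period; detection follows 30 min at room temperature.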

[16] = Cellular Toxicity (caspase-3) Jurkat (AID 655); conditions: Jurkat caspase-3 activation, luminescence; caspase-3 activation: at 92.2 µM (top of the series), DMSO = 0%, tamoxifen = 100%;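 also: cells exposed to compound for 16 h at 37 °C before reading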
Summary of the method: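 5000 Jurkat cells/well; compound 16 hr, 37 °C; Caspase-Glo 3/7 added, 20 min RT; luminescence read. Norm: DMSO = 0%, tamoxifen 100 uM = 100%. AC50, Hill model.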

[17] = Cell Viability - LYMP1-003 - Assay at 40 hr (AID 964); also: % is scaled to controls: 0 for no effect and ±100 for the full control effect; nearly all actives have a fitted effect of over 60% in size
Summary of the method: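 Viability is taken as cellular ATP, read by CellTiter-Glo luminescence after 40 h of compound exposure at 37 C. Cells: human lymphoblastoid line LYMP1-003 at 2500/well; AC50 values derived by Hill-equation fitting of concentration-response data.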

[18] = Cell Viability - LYMP2-009 (AID 968)
[19] = Cell Viability - LYMP2-011 (AID 969);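 also: 0% = DMSO only and full inhibition = 92 µM tetraoctylammonium bromide; nearly all actives have a fitted effect of over 60% in size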
Summary of the method: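 Cytotoxicity qHTS with ATP content as read-out: lymphoblastoid cells (2500/well) exposed to compound for 24 h at 37 C, then luciferase luminescence measured. Concentration-response data fitted with the standard Hill equation to give AC50.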

[20] = Cell Viability - LYMP2-020 (AID 986)
Summary of the method: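 Cytotoxicity in qHTS format: luminescent ATP readout from CellTiter-Glo after 24 h compound exposure at 37 C in complete medium. LYMP2-020 lymphoblastoid cells were seeded at 2500/well; concentration-response data fitted to the Hill equation for AC50.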

Sequence of Peroxisome proliferator-activated receptor alpha (Homo sapiens) (Q07869 whole entry, looked up, the tested form may be a part): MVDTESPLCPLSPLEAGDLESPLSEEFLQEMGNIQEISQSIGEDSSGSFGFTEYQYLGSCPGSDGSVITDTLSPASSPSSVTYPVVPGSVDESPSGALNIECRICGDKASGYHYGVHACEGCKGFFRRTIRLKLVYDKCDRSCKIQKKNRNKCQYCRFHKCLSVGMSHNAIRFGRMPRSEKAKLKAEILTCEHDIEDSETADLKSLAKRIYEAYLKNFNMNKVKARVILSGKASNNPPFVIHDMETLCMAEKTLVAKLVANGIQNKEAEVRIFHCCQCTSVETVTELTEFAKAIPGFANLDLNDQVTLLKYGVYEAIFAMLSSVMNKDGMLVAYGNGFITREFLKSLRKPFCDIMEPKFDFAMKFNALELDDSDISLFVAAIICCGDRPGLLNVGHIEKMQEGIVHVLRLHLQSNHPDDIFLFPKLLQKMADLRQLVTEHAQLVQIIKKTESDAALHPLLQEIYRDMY

O=Cc1ccc2c(c1)OCO2
inactive: Potency [1] | outcome [2] | Potency [3] | outcome [4] | outcome [5] | outcome [6] | Potency [7] | Potency [8] | Potency [9] | Potency [10] | Potency [11] | Potency [12] | activation [13] -0.902% | max response [14] -6.34% | Potency [15]

C=CC(=O)OCC(CC)CCCC (stereo not drawn)
inactive: Potency [1] | outcome [2] | caspase-3 activation [16] -0.0566% | Potency [3] | outcome [4] | outcome [6] | Potency [17] | Potency [18] | Potency [19] | Potency [7] | Potency [8] | Potency [9] | Potency [10] | Potency [11] | Potency [20] | Potency [12] | activation [13] 2.67% and -0.331% | max response [14] 4.79% and 0.332% | Potency [15]

Nc1cc(Cl)ccc1Cl
inactive: caspase-3 activation [16] 0.909% | Potency [3] | outcome [5] | outcome [6] | Potency [17] | Potency [18] | Potency [19] | Potency [7] | Potency [9] | Potency [10] | Potency [11] | Potency [20] | max response [14] -1.24% | Potency [15]

CC(Cl)CCl (stereo not drawn)
inactive: Potency [17] | Potency [18] | Potency [19] | Potency [7] | Potency [8] | Potency [9] | Potency [10] | Potency [11] | Potency [20] | Potency [12] | activation [13] 0.102% | max response [14] -4.11% | Potency [15]

Cc1ccc(N)c(N)c1
inactive: outcome [2] | Potency [3] | outcome [4] | outcome [5] | Potency [11] | max response [14] -2.85% | Potency [15]

CCOP(=S)(OCC)SCCSCC
inactive: Potency [1] | outcome [2] | caspase-3 activation [16] -2.31% | Potency [3] | outcome [4] | outcome [5] | outcome [6] | Potency [17] | Potency [18] | Potency [19] | Potency [8] | Potency [9] | Potency [10] | Potency [11] | Potency [12] | activation [13] 1.01% and -2.18% | max response [14] -1.85% and -0.372% | Potency [15]

O=[N+]([O-])c1ccc(Cl)cc1
inactive: Potency [1] | outcome [2] | caspase-3 activation [16] 1.25% | Potency [3] | outcome [4] | outcome [5] | outcome [6] | Potency [17] | Potency [18] | Potency [19] | Potency [7] | Potency [8] | Potency [11] | Potency [20] | Potency [12] | activation [13] -0.207% and 4.63% | max response [14] -4.31% and 0.471% | Potency [15]

CCOS(C)(=O)=O
inactive: Potency [1] | outcome [2] | caspase-3 activation [16] 0.622% | Potency [3] | outcome [4] | outcome [5] | outcome [6] | Potency [17] | Potency [18] | Potency [19] | Potency [7] | Potency [8] | Potency [9] | Potency [20] | Potency [12] | activation [13] 0.384% | max response [14] 0.417% | Potency [15]

Cl/C=C\Cl
inactive: outcome [2] | caspase-3 activation [16] 0.747% | Potency [3] | outcome [5] | outcome [6] | Potency [19] | Potency [8] | Potency [9] | Potency [11] | Potency [20] | activation [13] 0.819% | max response [14] -0.887% | Potency [15]

CC(Cl)(Cl)Cl
inactive: Potency [1] | caspase-3 activation [16] -0.991% | Potency [3] | outcome [5] | outcome [6] | Potency [17] | Potency [7] | Potency [8] | Potency [9] | Potency [10] | Potency [11] | Potency [20] | Potency [12] | activation [13] -0.393% and 0.414% | max response [14] -3.93% and -1.58% | Potency [15]

O=C(Cl)OCc1ccccc1
inactive: outcome [2] | caspase-3 activation [16] 0.751% | Potency [3] | outcome [5] | outcome [6] | Potency [17] | Potency [18] | Potency [19] | Potency [7] | Potency [8] | Potency [9] | Potency [10] | Potency [12] | activation [13] 0.249% | Potency [15]

CCCCCCCCCCCOC(=O)c1ccccc1C(=O)OCCCCCCCCCCC
inactive: outcome [2] | caspase-3 activation [16] 2.1% | outcome [4] | outcome [5] | outcome [6] | Potency [17] | Potency [18] | Potency [19] | Potency [8] | Potency [10] | Potency [11] | Potency [20] | Potency [12] | activation [13] -2.18% | max response [14] 0.22%

Cc1ccccc1[N+](=O)[O-]
inactive: outcome [2] | Potency [3] | outcome [5] | outcome [6] | Potency [17] | Potency [18] | Potency [19] | Potency [7] | Potency [9] | Potency [10] | Potency [20] | Potency [12] | activation [13] -1.35% | Potency [15]

N#CCCCCC#N
inactive: Potency [1] | outcome [2] | caspase-3 activation [16] -0.898% | Potency [3] | outcome [4] | outcome [6] | Potency [17] | Potency [18] | Potency [19] | Potency [7] | Potency [8] | Potency [9] | Potency [10] | Potency [11] | Potency [20] | Potency [12] | activation [13] 0.486% | max response [14] -1.89% | Potency [15]

COc1cc(-c2ccc(N)c(OC)c2)ccc1N
inactive: Potency [1] | caspase-3 activation [16] -0.124% | outcome [4] | outcome [5] | Potency [18] | Potency [19] | Potency [7] | Potency [8] | Potency [9] | Potency [10] | Potency [11] | Potency [20] | max response [14] -3.45% and -1.48% and -1.31% | Potency [15]
